# Reference: the supplement of paper PMC4466140
# B1: unnamed (peptide)
# chain: FPPKRKPLLRPQRSD
# B2: unnamed (peptide)
# chain: DTIDNVKSKIQDKEG
# Columns and labels:
# Assay in all cases: SPOT peptide array binding signal intensity (averaged, normalized) (arbitrary units (background-subtracted, floor 0; scale differs between SH3 domains)); higher = stronger binding of the SH3 domain to the peptide
# [1] = molecular target: CaNbp2
# How it was run: (§1)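 The binding signal is the normalized, background-subtracted spot intensity averaged over replicates; its arbitrary units differ between domains. It was obtained by incubating 10 μg/ml GST-fused SH3 domains from four yeast species overnight at 4°C in TBS-based blocking buffer on cellulose membranes with synthetic 15-mer peptides, cysteines replaced by serines, then detecting with anti-GST antibody, HRP anti-mouse secondary and luminol.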
# [2] = molecular target: CaRvs167
# How it was run: as §1
# [3] = molecular target: CaRvs167-3
# How it was run: as §1
# [4] = molecular target: CaSho1
# How it was run: as §1
# [5] = molecular target: CaSla1-D1-D2
# How it was run: as §1
# [6] = molecular target: CaSla1-D3
# How it was run: as §1
# [7] = molecular target: ScAbp1
# How it was run: as §1
# [8] = molecular target: ScBbc1
# How it was run: as §1
# [9] = molecular target: ScBem1-D1
# How it was run: as §1
# [10] = molecular target: ScBzz1-D1
# How it was run: as §1
# [11] = molecular target: ScBzz1-D2
# How it was run: as §1
# [12] = molecular target: ScCyk3
# How it was run: as §1
# [13] = molecular target: ScFus1
# How it was run: as §1
# [14] = molecular target: ScHof1
# How it was run: as §1
# [15] = molecular target: ScHse1
# How it was run: as §1
# [16] = molecular target: ScLsb1
# How it was run: as §1
# [17] = molecular target: ScLsb2
# How it was run: as §1
# [18] = molecular target: ScLsb3
# How it was run: as §1
# [19] = molecular target: ScLsb4
# How it was run: as §1
# [20] = molecular target: ScMyo3
# How it was run: as §1
# [21] = molecular target: ScMyo5
# How it was run: as §1
# [22] = molecular target: ScNbp2
# How it was run: as §1
# [23] = molecular target: ScPex13
# How it was run: as §1
# [24] = molecular target: ScRvs167
# How it was run: as §1
# [25] = molecular target: ScSho1
# How it was run: as §1
# [26] = molecular target: ScSla1-D1-D2
# How it was run: as §1
# [27] = molecular target: ScSla1-D3
# How it was run: as §1
# [28] = molecular target: SpAbp1-D1
# How it was run: as §1
# [29] = molecular target: SpBbc1
# How it was run: as §1
# [30] = molecular target: SpBzz1-D1
# How it was run: as §1
# [31] = molecular target: SpBzz1-D2
# How it was run: as §1
# [32] = molecular target: SpCyk3
# How it was run: as §1
# [33] = molecular target: SpHof1
# How it was run: as §1
# [34] = molecular target: SpHof1-2
# How it was run: as §1
# [35] = molecular target: SpHof1-3
# How it was run: as §1
# [36] = molecular target: SpHse1
# How it was run: as §1
# [37] = molecular target: SpLsb1
# How it was run: as §1
# [38] = molecular target: SpLsb4
# How it was run: as §1
# [39] = molecular target: SpMyo1
# How it was run: as §1
# [40] = molecular target: SpNbp2
# How it was run: as §1
# [41] = molecular target: SpPex13
# How it was run: as §1
# [42] = molecular target: SpRvs167
# How it was run: as §1
# [43] = molecular target: SpSla1-D1-D2
# How it was run: as §1
# [44] = molecular target: SpSla1-D3
# How it was run: as §1
# [45] = molecular target: AgAbp1
# How it was run: as §1
# [46] = molecular target: AgBbc1
# How it was run: as §1
# [47] = molecular target: AgBem1-D1
# How it was run: as §1
# [48] = molecular target: AgBzz1-D1
# How it was run: as §1
# [49] = molecular target: AgBzz1-D2
# How it was run: as §1
# [50] = molecular target: AgCyk3
# How it was run: as §1
# [51] = molecular target: AgFus1
# How it was run: as §1
# [52] = molecular target: AgHof1
# How it was run: as §1
# [53] = molecular target: AgHse1
# How it was run: as §1
# [54] = molecular target: AgLsb1
# How it was run: as §1
# [55] = molecular target: AgLsb4
# How it was run: as §1
# [56] = molecular target: AgMyo5
# How it was run: as §1
# [57] = molecular target: AgNbp2
# How it was run: as §1
# [58] = molecular target: AgRvs167
# How it was run: as §1
# [59] = molecular target: AgSho1
# How it was run: as §1
# [60] = molecular target: AgSla1-D1-D2
# How it was run: as §1
# [61] = molecular target: AgSla1-D3
# How it was run: as §1
# [62] = molecular target: CaAbp1-D1
# How it was run: as §1
# [63] = molecular target: CaAbp1-D2
# How it was run: as §1
# [64] = molecular target: CaBbc1
# How it was run: as §1
# [65] = molecular target: CaBem1-D1
# How it was run: as §1
# [66] = molecular target: CaBzz1-D1
# How it was run: as §1
# [67] = molecular target: CaBzz1-D2
# How it was run: as §1
# [68] = molecular target: CaCyk3
# How it was run: as §1
# [69] = molecular target: CaFus1
# How it was run: as §1
# [70] = molecular target: CaHof1
# How it was run: as §1
# [71] = molecular target: CaHse1
# How it was run: as §1
# [72] = molecular target: CaLsb1
# How it was run: as §1
# [73] = molecular target: CaLsb4
# How it was run: as §1
# [74] = molecular target: CaMyo5
# How it was run: as §1
binder,measurement,setting,value
B1,SPOT peptide array binding signal intensity,[1],371
same,SPOT peptide array binding signal intensity,[2],221
same,SPOT peptide array binding signal intensity,[3],18.5
same,SPOT peptide array binding signal intensity,[4],245
same,SPOT peptide array binding signal intensity,[5],872
same,SPOT peptide array binding signal intensity,[6],9.75
same,SPOT peptide array binding signal intensity,[7],598
same,SPOT peptide array binding signal intensity,[8],294
same,SPOT peptide array binding signal intensity,[9],87
same,SPOT peptide array binding signal intensity,[10],10.5
same,SPOT peptide array binding signal intensity,[11],50
same,SPOT peptide array binding signal intensity,[12],38
same,SPOT peptide array binding signal intensity,[13],138
same,SPOT peptide array binding signal intensity,[14],0.25
same,SPOT peptide array binding signal intensity,[15],1190
same,SPOT peptide array binding signal intensity,[16],27.8
same,SPOT peptide array binding signal intensity,[17],30
same,SPOT peptide array binding signal intensity,[18],2030
same,SPOT peptide array binding signal intensity,[19],71
same,SPOT peptide array binding signal intensity,[20],7.75
same,SPOT peptide array binding signal intensity,[21],2.75
same,SPOT peptide array binding signal intensity,[22],761
same,SPOT peptide array binding signal intensity,[23],52.5
same,SPOT peptide array binding signal intensity,[24],410
same,SPOT peptide array binding signal intensity,[25],1040
same,SPOT peptide array binding signal intensity,[26],1030
same,SPOT peptide array binding signal intensity,[27],16
same,SPOT peptide array binding signal intensity,[28],874
same,SPOT peptide array binding signal intensity,[29],37
same,SPOT peptide array binding signal intensity,[30],444
same,SPOT peptide array binding signal intensity,[31],0.5
same,SPOT peptide array binding signal intensity,[32],5
same,SPOT peptide array binding signal intensity,[33],182
same,SPOT peptide array binding signal intensity,[34],16.8
same,SPOT peptide array binding signal intensity,[35],285
same,SPOT peptide array binding signal intensity,[36],326
same,SPOT peptide array binding signal intensity,[37],153
same,SPOT peptide array binding signal intensity,[38],1630
same,SPOT peptide array binding signal intensity,[39],22.8
same,SPOT peptide array binding signal intensity,[40],286
same,SPOT peptide array binding signal intensity,[41],26
same,SPOT peptide array binding signal intensity,[42],536
same,SPOT peptide array binding signal intensity,[43],2
same,SPOT peptide array binding signal intensity,[44],3
B2,SPOT peptide array binding signal intensity,[45],≤ 0
same,SPOT peptide array binding signal intensity,[46],≤ 0
same,SPOT peptide array binding signal intensity,[47],≤ 0
same,SPOT peptide array binding signal intensity,[48],≤ 0
same,SPOT peptide array binding signal intensity,[49],≤ 0
same,SPOT peptide array binding signal intensity,[50],≤ 0
same,SPOT peptide array binding signal intensity,[51],≤ 0
same,SPOT peptide array binding signal intensity,[52],≤ 0
same,SPOT peptide array binding signal intensity,[53],4
same,SPOT peptide array binding signal intensity,[54],≤ 0
same,SPOT peptide array binding signal intensity,[55],≤ 0
same,SPOT peptide array binding signal intensity,[56],≤ 0
same,SPOT peptide array binding signal intensity,[57],≤ 0
same,SPOT peptide array binding signal intensity,[58],0.5
same,SPOT peptide array binding signal intensity,[59],≤ 0
same,SPOT peptide array binding signal intensity,[60],≤ 0
same,SPOT peptide array binding signal intensity,[61],≤ 0
same,SPOT peptide array binding signal intensity,[62],≤ 0
same,SPOT peptide array binding signal intensity,[63],≤ 0
same,SPOT peptide array binding signal intensity,[64],≤ 0
same,SPOT peptide array binding signal intensity,[65],≤ 0
same,SPOT peptide array binding signal intensity,[66],21
same,SPOT peptide array binding signal intensity,[67],≤ 0
same,SPOT peptide array binding signal intensity,[68],≤ 0
same,SPOT peptide array binding signal intensity,[69],≤ 0
same,SPOT peptide array binding signal intensity,[70],≤ 0
same,SPOT peptide array binding signal intensity,[71],≤ 0
same,SPOT peptide array binding signal intensity,[72],≤ 0
same,SPOT peptide array binding signal intensity,[73],≤ 0
same,SPOT peptide array binding signal intensity,[74],≤ 0
same,SPOT peptide array binding signal intensity,[1],≤ 0
same,SPOT peptide array binding signal intensity,[2],2
same,SPOT peptide array binding signal intensity,[3],2.5
same,SPOT peptide array binding signal intensity,[4],≤ 0
same,SPOT peptide array binding signal intensity,[5],≤ 0
same,SPOT peptide array binding signal intensity,[6],≤ 0
same,SPOT peptide array binding signal intensity,[7],≤ 0
same,SPOT peptide array binding signal intensity,[8],≤ 0
same,SPOT peptide array binding signal intensity,[9],≤ 0
same,SPOT peptide array binding signal intensity,[10],12
same,SPOT peptide array binding signal intensity,[11],≤ 0
same,SPOT peptide array binding signal intensity,[12],≤ 0
same,SPOT peptide array binding signal intensity,[13],≤ 0
same,SPOT peptide array binding signal intensity,[14],≤ 0
same,SPOT peptide array binding signal intensity,[15],≤ 0
same,SPOT peptide array binding signal intensity,[16],≤ 0
same,SPOT peptide array binding signal intensity,[17],≤ 0
same,SPOT peptide array binding signal intensity,[18],≤ 0
same,SPOT peptide array binding signal intensity,[19],≤ 0
same,SPOT peptide array binding signal intensity,[20],≤ 0
same,SPOT peptide array binding signal intensity,[21],1
same,SPOT peptide array binding signal intensity,[22],≤ 0
same,SPOT peptide array binding signal intensity,[23],≤ 0
same,SPOT peptide array binding signal intensity,[24],≤ 0
same,SPOT peptide array binding signal intensity,[25],≤ 0
same,SPOT peptide array binding signal intensity,[26],≤ 0
same,SPOT peptide array binding signal intensity,[27],≤ 0
same,SPOT peptide array binding signal intensity,[28],≤ 0
same,SPOT peptide array binding signal intensity,[29],≤ 0
same,SPOT peptide array binding signal intensity,[30],≤ 0
